PubChem BioAssay (EPA / NIEHS)
Values joined by “and” are separate entries in the source; they are usually repeats but may differ in a detail not shown here. Identical values can stand only once. Inconclusive results are not listed. Active and inactive are the calls of the source. Rule for the calls, unless noted: active = hit-call score of the fitted dose curve at least 0.9, where 1 is the maximum; inconclusive = response in the unintended direction; inactive = score below 0.9.

Key:
[1] = CCTE_Harrill_HTTr_Viability_MCF7: CCTE's 6-hour Cell Viability Assessment for the High-Throughput Transcriptomics (HTTr) Platform, in MCF-7 cells cultured in DMEM + 10% fetal bovine serum, Harrill Lab (AID 2284010; active = hit-call score of the fitted dose curve at least 0.9, where 1 is the maximum; inactive = score below 0.9)
Outline: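 Viability measured through PI dye exclusion by high-content imaging at 6 h post-dosing.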

[2] = CCTE_Harrill_HTTr_Apoptosis_MCF7: CCTE's 6-hour Apoptosis Assessment for the High-Throughput Transcriptomics (HTTr) Platform, in MCF-7 cells cultured in DMEM + 10% fetal bovine serum, Harrill Lab (AID 2284011; active = hit-call score of the fitted dose curve at least 0.9, where 1 is the maximum; inactive = score below 0.9)
Outline: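 MCF-7 cells in DMEM + 10% FBS exposed 6 h to chemicals over an eight-point dilution series. Caspase-3/7 activation imaged by high-content CellEvent Green staining; fitted bidirectionally versus DMSO.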

[3] = CCTE_Harrill_HTTr_CellCount_MCF7: CCTE's Cell Proliferation Assessment for the High-Throughput Transcriptomics (HTTr) Platform, Harrill Lab (AID 2284012);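 note: count of Hoechst-stained nuclei per well by high-content imaging in MCF-7 cells; intended direction is loss of nuclei count meaning fewer cells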
Outline: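 Nuclei counting (Hoechst, high content imaging) in MCF-7 after a 6 h treatment at eight concentrations. Activity fitted bidirectionally, DMSO as negative control.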

[4] = TOX21_p53_BLA_p2_viability: Viability Assessment in the Tox21 HCT-116 p53 Agonism Beta-lactamase Assay, Phase 2 (AID 2283591);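 note: compound exposure lasted 16 h at 37 °C; actives lower the ATP signal meaning cytotoxicity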
Outline: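 HCT-116 p53-bla cells (4000/well) rested 5 h at 37C, then received compounds in DMSO (217-fold dilution) for 16 h at 37C, 5% CO2. After the CCF4 read, CellTiter-Glo was added; ATP luminescence was read after 30 min at room temperature.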

[5] = target: Cellular tumor antigen p53 (Homo sapiens) (UniProt P04637); experiment: TOX21_p53_BLA_p2_ratio: Tox21 HCT-116 p53 Agonism Beta-lactamase Assay, Ratio, Phase 2 (AID 2283592)
Outline: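 HCT-116 cells with p53-responsive beta-lactamase reporter, 4000 cells/well, preincubated 5 h, then compound in DMSO (217-fold dilution) for 16 h at 37C. CCF4-AM substrate 2 h at room temperature; 460/530 nm emission ratio fitted upward versus DMSO.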

[6] = TOX21_p53_BLA_p3_viability: Viability Assessment in the Tox21 HCT-116 p53 Agonism Beta-lactamase Assay, Phase 3 (AID 2283593);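 note: cells exposed to compound for 16 h before reading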
Outline: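 HCT-116 cells (4000/well) rested 5 h at 37C, then got DMSO compounds by pin tool (217-fold dilution) for 16 h at 37C, 5% CO2. After the bla read, CellTiter-Glo was added and luminescence read at 30 min, room temperature.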

[7] = target: Cellular tumor antigen p53 (Homo sapiens) (UniProt P04637); experiment: TOX21_p53_BLA_p3_ratio: Tox21 HCT-116 p53 Agonism Beta-lactamase Assay, Ratio, Phase 3 (AID 2283596)
Outline: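 HCT116 p53-bla cells (4000/well) given compound in DMSO (217-fold dilution) after 5 h, incubated 16 h at 37C. CCF4-AM substrate 2 h at room temperature; 460/530 nm emission ratio, gain fitted against DMSO.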

[8] = TOX21_p53_BLA_p4_viability: Viability Assessment in the Tox21 HCT-116 p53 Agonism Beta-lactamase Assay, Phase 4 (AID 2283597);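 note: hits lower the luminescence signal meaning cytotoxicity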
Outline: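 HCT-116 p53-bla cells, 4000/well, dosed after 5 h attachment and incubated 16 h at 37 °C, 5% CO2. Viability from CellTiter-Glo ATP luminescence after 30 min at room temperature, taken after the beta-lactamase read; loss of signal indicates cytotoxicity.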

[9] = target: Cellular tumor antigen p53 (Homo sapiens) (UniProt P04637); experiment: TOX21_p53_BLA_p5_ratio: Tox21 HCT-116 p53 Agonism Beta-lactamase Assay, Ratio, Phase 5 (AID 2283599)
Outline: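 HCT-116 cells carrying a p53-inducible beta-lactamase reporter were seeded at 4000 cells/well and dosed after 5 h with compound in DMSO (217-fold dilution). After 16 h at 37C, CCF4-AM substrate was added for 2 h, and the 460/530 nm emission ratio was scored as gain-of-signal versus DMSO.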

[10] = TOX21_p53_BLA_p5_viability: Viability Assessment in the Tox21 HCT-116 p53 Agonism Beta-lactamase Assay, Phase 5 (AID 2283600)
Outline: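 HCT-116 p53 beta-lactamase reporter cells, 4000/well, were exposed to compound (pin transfer, 217-fold dilution) for 16 hours at 37C. Cellular ATP was read by CellTiter-Glo luminescence after 30 min at room temperature.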

[11] = target: Cellular tumor antigen p53 (Homo sapiens) (UniProt P04637); experiment: TOX21_p53_BLA_p4_ratio: Tox21 HCT-116 p53 Agonism Beta-lactamase Assay, Ratio, Phase 4 (AID 2283601)
Outline: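 HCT116 cells carrying an inducible beta-lactamase reporter were plated at 4000 cells/well, rested 5 h, then exposed to compounds in DMSO (217-fold dilution) for 16 h at 37C. CCF4-AM substrate was loaded 2 h at room temperature; 460/530 nm emission ratio scored gain-of-signal versus DMSO.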

[12] = target: Thyroid hormone receptor alpha (Rattus norvegicus) + Thyroid hormone receptor beta (Rattus norvegicus) (UniProt P18113+P63059); experiment: TOX21_TR_LUC_GH3_Antagonist_Followup: Tox21 GH3 Thyroid Hormone Receptor Antagonism Luciferase Follow-Up Assay (AID 2283942)
Outline: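 Rat pituitary GH3 cells with a TRα/TRβ-driven luciferase reporter, 5 h attachment, then 15 concentrations (92 uM to 5nM final) plus 1.0 nM T3 agonist, 24 h at 37C/5% CO2. ONE-Glo luminescence; signal change fitted against DMSO baseline.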

[13] = TOX21_TRB_BLA_Antagonist_Followup_viability: Viability Assessment in the Tox21 Thyroid Hormone Receptor beta Antagonism Beta-lactamase (BLA) Follow-Up Assay (AID 2283961)
Outline: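 HEK293T cells with GAL4-human TRβ LBD and UAS-bla reporter, 3,000 cells/well in 2% charcoal-stripped FBS medium; 11-point concentrations in triplicate, 18 h at 37C. Viability from ATP by CellTiter-Glo luminescence, 30 min RT, same plates.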

THRB (gene 7068) = THRB (gene 7068) (UniProt P10828); experiment: TOX21_TRB_COA_Antagonist_Followup_ratio: Tox21 Thyroid Hormone Receptor beta Antagonism through Coactivator Recruitment Follow-Up Assay, Ratio (AID 2283967)
Outline: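 Cell-free TR-FRET coactivator recruitment with GST-tagged TRβ LBD (5.0 nM) and fluorescein-labeled SRC-2 peptide (200 nM) detected by terbium anti-GST antibody (2 nM). The 520:495 nm emission ratio was normalized to DMSO (0%) and T3 (100%).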

[14] = target: Retinoic acid receptor RXR-alpha (Homo sapiens) (UniProt P19793); experiment: TOX21_TR_RXR_BLA_Antagonist_Followup_ratio: Tox21 Thyroid Hormone Receptor beta Retinoid X Receptor alpha (RXRa) Antagonism Beta-lactamase (BLA) Follow-Up Assay, Ratio (AID 2283972)
Outline: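 RXRa-UAS-bla HEK293T cells, 2,500/well in phenol red-free DMEM with 2% charcoal-stripped FBS, 5 h attachment, then compounds (11 concentrations, triplicate) for 16 h at 37C; FRET-B/GCCF4-AM substrate 2 h RT; 460:530 nm ratio, loss of signal vs DMSO.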

[15] = TOX21_TR_RXR_BLA_Antagonist_Followup_viability: Viability Assessment in the Tox21 Thyroid Hormone Receptor beta Retinoid X Receptor alpha (RXRa) Antagonism Beta-lactamase (BLA) Follow-Up Assay (AID 2283979)
Outline: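 RXRa-UAS-bla HEK293T cells seeded 2,500/well in phenol red-free DMEM with 2% charcoal-stripped FBS, attached 5 h, then exposed to compounds at 11 concentrations in triplicate for 16 h at 37C/5% CO2. Viability read by CellTiter-Glo ATP luminescence; bidirectional fit versus DMSO.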

Chain of Cellular tumor antigen p53 (Homo sapiens) (P04637 whole entry, looked up): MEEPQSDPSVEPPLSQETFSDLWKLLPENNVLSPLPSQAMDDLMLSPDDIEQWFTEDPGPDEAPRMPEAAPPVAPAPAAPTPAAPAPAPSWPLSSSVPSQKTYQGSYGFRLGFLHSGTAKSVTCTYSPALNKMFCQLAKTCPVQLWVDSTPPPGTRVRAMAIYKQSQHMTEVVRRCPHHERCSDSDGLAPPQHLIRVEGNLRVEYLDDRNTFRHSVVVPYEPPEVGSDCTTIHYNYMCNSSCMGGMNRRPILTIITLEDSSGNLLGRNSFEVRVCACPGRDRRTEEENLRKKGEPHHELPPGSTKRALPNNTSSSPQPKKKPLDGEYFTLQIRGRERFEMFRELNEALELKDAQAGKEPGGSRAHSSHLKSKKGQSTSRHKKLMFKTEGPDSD
Chain of Retinoic acid receptor RXR-alpha (Homo sapiens) (P19793 whole entry, looked up): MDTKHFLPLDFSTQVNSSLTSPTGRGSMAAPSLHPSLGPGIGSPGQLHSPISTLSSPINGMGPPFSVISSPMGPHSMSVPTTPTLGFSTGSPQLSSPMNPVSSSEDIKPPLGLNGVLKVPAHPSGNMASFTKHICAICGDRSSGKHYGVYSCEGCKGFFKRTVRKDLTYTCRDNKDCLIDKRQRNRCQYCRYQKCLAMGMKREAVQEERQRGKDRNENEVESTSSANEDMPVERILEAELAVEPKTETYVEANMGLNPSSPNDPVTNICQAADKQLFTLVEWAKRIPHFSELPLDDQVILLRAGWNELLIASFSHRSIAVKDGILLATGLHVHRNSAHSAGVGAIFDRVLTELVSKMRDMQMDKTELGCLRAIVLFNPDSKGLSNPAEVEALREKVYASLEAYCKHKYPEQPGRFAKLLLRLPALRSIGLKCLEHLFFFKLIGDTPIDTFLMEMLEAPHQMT
Chain of THRB (gene 7068) (P10828 whole entry, looked up, the tested form may be a part): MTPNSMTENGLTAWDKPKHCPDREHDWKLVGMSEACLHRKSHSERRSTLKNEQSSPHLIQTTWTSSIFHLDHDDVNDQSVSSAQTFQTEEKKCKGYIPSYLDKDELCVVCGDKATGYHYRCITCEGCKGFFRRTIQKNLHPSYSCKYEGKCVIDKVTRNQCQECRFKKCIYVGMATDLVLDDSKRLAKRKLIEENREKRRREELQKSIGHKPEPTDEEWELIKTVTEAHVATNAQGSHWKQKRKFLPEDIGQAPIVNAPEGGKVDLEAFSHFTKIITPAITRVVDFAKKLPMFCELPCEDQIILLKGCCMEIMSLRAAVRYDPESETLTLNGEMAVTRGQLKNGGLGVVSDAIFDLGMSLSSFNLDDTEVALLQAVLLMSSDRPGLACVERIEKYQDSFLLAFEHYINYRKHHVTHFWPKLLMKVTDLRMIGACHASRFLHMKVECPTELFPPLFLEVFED

| Structure (SMILES) | outcome [1] | outcome [2] | outcome [3] | outcome [4] | AC50 [5] | outcome [6] | AC50 [7] | outcome [8] | AC50 [9] | outcome [10] | AC50 [11] | AC50 [12] | outcome [13] | outcome (THRB (gene 7068)) | outcome [14] | AC50 [15] |
| --- | --- | --- | --- | --- | --- | --- | --- | --- | --- | --- | --- | --- | --- | --- | --- | --- |
| O=C1Nc2ccc(Cl)cc2[C@@](C#CC2CC2)(C(F)(F)F)O1 | inactive | inactive | inactive |  |  |  |  |  |  |  |  |  |  |  |  |  |
| Nc1c2ccccc2nc2ccccc12 |  |  |  | inactive | 2.18 µM (active) and 2.99 µM (active) | inactive | 5.09 µM (active) and 6.02 µM (active) | inactive | 3.58 µM (active) and 3.94 µM (active) | inactive | 2.28 µM (active) and 5.34 µM (active) | 6.25 µM (active) | inactive | inactive | inactive | 10.6 µM (active) |
